13 molecules from the supplement of paper PMC9588786 can be followed below.

± gives the standard deviation of the averaged measurements.
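Note: viability read as CCK-8 absorbance at 450 nm in cells co-exposed to the GPX4 inhibitor RSL3, relative to a 0.01% DMSO vehicle control.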

The test system of this assay is HT-1080. The assay is described as follows: relative cell viability with RSL3 co-treatment (fraction of control); higher = stronger protection from RSL3-induced ferroptosis (higher viability). Particulars: 10 µM.
For the molecule `CCc1cncnc1N1CCN(Cc2nc3ccc(C(F)(F)F)cc3[nH]2)CC1`, the relative cell viability came out at 0.653 ± 0.083.

On to `CCNC(=O)Nc1ccc(-c2nc3c(c(N4CCOC[C@@H]4C)n2)CCN(C2COC2)C3)cc1`, for which the relative cell viability was 0.503 ± 0.2.

Consider `O=c1c(-c2ccc(O)cc2)coc2cc(O)cc(O)c12` [Genistein], for which the relative cell viability was 0.76 ± 0.07.

Consider `O=S(=O)(NCCNC/C=C/c1ccc(Br)cc1)c1cccc2cnccc12`, for which the relative cell viability worked out at 0.577 ± 0.045.

On to `OC(c1cc(-c2ccc(Cl)cc2)nc2ccccc12)C1CCCCN1` (stereo not drawn) [Vacquinol-1], for which the relative cell viability worked out at 0.0533 ± 0.035.

With `CN1CCCN(C(=O)c2cccc(-c3ccc(/C=C4/C(=O)Nc5ccc(Cl)cc54)o3)c2)CC1`, the relative cell viability was 0.743 ± 0.061.

In the case of `CC(C)(C)Cn1c(N)nc2ccc(-c3[nH]c(C(C)(C)C)nc3-c3ccc(F)cc3)nc21`, the relative cell viability was found to be 0.71 ± 0.017.

For the molecule `Cc1cnc(NC(=O)Nc2cc(Br)c(C)cc2OC[C@@H]2CNCCO2)cn1`, the relative cell viability turned out to be 0.447 ± 0.17.

As to `CCn1c(=O)c(-c2ccc(-c3cncs3)cc2Cl)cc2cnc(Nc3ccc(N4CCN(C)CC4)cc3)nc21`, the relative cell viability was 0.833 ± 0.032.

For `CC(C)CCN1c2nc(Nc3cc(F)c(O)c(F)c3)ncc2N(C)C(=O)C1C` (stereo not drawn), the relative cell viability turned out to be 0.717 ± 0.14.

Turning to `COc1cc(CCc2cc(NC(=O)c3ccc(N4CC(C)NC(C)C4)cc3)n[nH]2)cc(OC)c1` (stereo not drawn), the relative cell viability was 0.673 ± 0.14.

As to `CCn1c(N)c(C(=O)NC)c(=O)c2ccc(C#CC(C)(O)COC)nc21` (stereo not drawn), the relative cell viability turned out to be 0.89 ± 0.16.

In the case of `CCN(C)S(=O)(=O)Nc1ccc(F)c(C(=O)c2c[nH]c3ncc(-c4cnc(C5CC5)nc4)cc23)c1F`, the relative cell viability stood at 0.71 ± 0.017.
